Rows were chosen to be rich in hits. Some 13% of all compounds tested hit in one or more screens of this group.
USP17 block – inhibitors of human USP17 deubiquitinase; AID 1645855, 2021; actives 6.5% (n = 47,000); Ubiquitin carboxyl-terminal hydrolase 17-like protein 5 (Homo sapiens), A8MUK1; inhibition, % at 50 µM; purified USP17, Ub-rhodamine cleavage fluorescence, 3 h
USP8 block – inhibitors of human USP8 deubiquitinase. Ubiquitin carboxyl-terminal hydrolase 8 (Homo sapiens), P40818. purified USP8, Ub-rhodamine cleavage fluorescence, 30 min. inhibition, % at 20 µM. actives 4.2% (n = 47,000). AID 1645853, 2021
USP28 block – inhibitors of human USP28 deubiquitinase. Ubiquitin carboxyl-terminal hydrolase 28 (Homo sapiens), Q96RU2. purified USP28, Ub-rhodamine cleavage fluorescence, 30 min. inhibition, % at 25 µM. actives 3% (n = 47,000)
USP10 inh – inhibitors of human USP10 deubiquitinase; purified USP10, Ub-rhodamine fluorescence, 60 min; AID 1645856, 2021; inhibition, % at 20 µM; Ubiquitin carboxyl-terminal hydrolase 10 (Homo sapiens), Q14694; actives 1.1% (n = 47,000)
USP30 block – inhibitors of human USP30 deubiquitinase; inhibition, % at 25 µM; purified USP30, Ub-rhodamine cleavage fluorescence; actives 5.3% (n = 47,000); Ubiquitin carboxyl-terminal hydrolase 30 (Homo sapiens), Q70CQ3
Target sequence (Q70CQ3 whole entry, looked up): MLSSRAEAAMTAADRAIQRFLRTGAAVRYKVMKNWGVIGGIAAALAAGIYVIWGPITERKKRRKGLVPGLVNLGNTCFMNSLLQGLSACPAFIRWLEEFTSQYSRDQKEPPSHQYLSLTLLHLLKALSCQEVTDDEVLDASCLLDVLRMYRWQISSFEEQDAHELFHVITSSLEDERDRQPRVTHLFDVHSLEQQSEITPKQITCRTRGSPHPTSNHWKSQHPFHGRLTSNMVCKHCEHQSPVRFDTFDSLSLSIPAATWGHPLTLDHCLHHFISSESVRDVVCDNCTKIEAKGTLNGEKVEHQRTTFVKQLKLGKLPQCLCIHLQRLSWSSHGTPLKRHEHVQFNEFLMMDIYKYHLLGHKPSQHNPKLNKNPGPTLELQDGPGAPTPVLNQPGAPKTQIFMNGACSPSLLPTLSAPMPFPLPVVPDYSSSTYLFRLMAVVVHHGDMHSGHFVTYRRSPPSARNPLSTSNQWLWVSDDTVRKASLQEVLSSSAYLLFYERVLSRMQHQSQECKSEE
Hits are given with their value; . = inactive. No stated cut-off is given here; in the data, active means inhibition above about 30%; inactive means the rest.

SMILES	USP17 block	USP8 block	USP28 block	USP10 inh	USP30 block
Cc1cc(C)n2nc(C(=O)Nc3nc4ccc(F)cc4s3)nc2n1	.	.	.	.	.
O=C(/C=C/c1ccccc1)Nc1cc(S(=O)(=O)Nc2cccc(Cl)c2)ccc1Cl	.	.	.	.	.
COc1ccccc1NC(=O)CSc1nnc(-c2cc3ccccc3n2C)o1	.	.	.	.	.
CCc1ccccc1NC(=O)N1CCC(c2nc3c(nnn3Cc3ccc(F)cc3)c(=O)[nH]2)CC1	.	.	.	.	.
Cc1nnc(-c2nnc(NCc3ccc(Cl)cc3)c3ccccc23)o1	52	.	.	.	37
COc1cc(C(=O)NC(C)c2ccc3c(c2)OCCO3)cc(OC)c1OC (stereo not drawn)	.	.	.	.	.
CC1C(=O)N2CCCc3cc(NC(=O)c4ccc(F)cc4)cc1c32 (stereo not drawn)	.	.	.	.	.
O=C(Cn1c(=O)c2ccccc2n(CC(=O)Nc2ccc(Br)cc2)c1=O)NCc1ccco1	31	44	.	.	.
Cc1cccc(OCC(=O)NCc2cc(-c3ccccc3F)on2)c1	41.6	.	.	.	42.2
CNC(=O)c1cc2nc(N(C)C)n(-c3ccc(F)cc3)c2s1	71	89	46	.	.
Cc1cc(-c2cnc(N3CCSCC3)nc2-c2ccoc2)on1	.	.	41	.	.
c1ccc(Cn2ncc3c(SCc4nc5ccccc5[nH]4)ncnc32)cc1	.	.	.	.	47
Cc1cccc(N2CCN(C(=O)c3nnn(-c4ccc(F)cc4)n3)CC2)c1	.	.	56	.	.
CCC(C(=O)Nc1cccc(OC)c1)n1c(=O)[nH]c2ccccc2c1=O (stereo not drawn)	.	.	.	.	.
CC(C)[C@@H](C(=O)NCCCc1ccccc1)N1C(=O)N2CCc3c([nH]c4ccccc34)[C@@]2(C)C1=O	.	.	.	.	.
O=C(O)CCCNC(=O)/C(=C\c1ccc(F)cc1)NC(=O)c1ccco1	.	.	.	.	.
CCN(c1ccccc1)S(=O)(=O)c1nnc(NC(=O)COc2ccc(Cl)cc2)s1	.	39	.	.	.
CC1(C)CC(=O)C2=C(C1)Nc1ccccc1NC2/C=C/c1ccccc1[N+](=O)[O-] (stereo not drawn)	.	.	.	.	.
COC(=O)c1ccc(C2CC(=O)Nc3c2sc(C(=O)O)c3-c2ccc(OC)cc2)cc1 (stereo not drawn)	.	.	.	.	34
Cc1ccc(CC(=O)Nc2cccn3nc(C4CCC4)nc23)cc1	.	.	.	.	.
O=c1c(S(=O)(=O)N2CCCC2)cccn1Cc1cccc(F)c1	.	.	.	.	.
COc1ccc(Cn2c(C(=O)O)c(CNCCC3=CCCCC3)c3ccccc32)cc1	.	.	.	.	.
O=C(Oc1coc(CSc2ncccn2)cc1=O)c1ccccc1Br	.	36	.	.	.
Cc1cc(N2CCN(S(=O)(=O)c3ccc(Br)cc3)CC2)nc2c(C)cccc12	.	.	.	.	.
CCc1ccc(OCC(=O)Nc2cccc(-c3nc4ccccc4s3)c2)cc1	.	.	.	.	36
SMILES	USP17 block	USP8 block	USP28 block	USP10 inh	USP30 block
CN(C(=O)Cn1c(=O)n(-c2ccc(Cl)cc2)c(=O)c2c3c(sc21)CCCC3)C1CCCCC1	41	.	.	.	32
O=C(Cn1cc(C(=O)C2CCCCC2)c2ccccc21)Nc1ccccc1C(F)(F)F	.	.	.	.	.
COc1ccccc1CNC(=O)Cn1c(=O)[nH]c2c(-c3ccccc3)c[nH]c2c1=O	44	.	.	.	.
N#Cc1ccc(-c2ccc(OCC(=O)Nc3ccc4c(c3)OCO4)cc2)cc1	55.5	43.3	.	.	.
Cc1cc(NC(=O)Cn2c(=O)n(CCCC(=O)NC3CCCC3)c(=O)c3cc(Cl)ccc32)n[nH]1	.	.	.	.	.
CCOc1ccc(C(=O)N2CCC(c3nc4c(nnn4Cc4ccccc4Cl)c(=O)[nH]3)CC2)cc1	.	.	.	.	.
Cc1nc(-c2cc(C)[nH]n2)cc(C2CCN(S(C)(=O)=O)CC2)n1	.	.	.	.	.
Cc1ccc(S(=O)(=O)N2CCCN(C(=O)c3oc4ccccc4c3C)CC2)cc1	.	.	.	.	33
O=C(Cc1ccc2c(c1)CCO2)Nc1ccc(-c2cn3ccsc3n2)cc1	36	.	.	.	.
COc1ccccc1N(C)S(=O)(=O)c1ccc(C(=O)Nc2cccc(-n3cnnn3)c2C)cc1	35	.	.	.	.
O=C(Cn1cc(S(=O)(=O)Cc2ccccc2)c2ccccc21)NC1CCCCC1	.	30	.	.	.
Cc1cccc(C(=O)N[C@@H]2C[C@@H](Oc3ccccc3)[C@H](O)[C@H]2O)n1	.	.	.	.	.

Screens as filed in PubChem.
